Compound activity as filed in PubChem BioAssay.
FECH block – human FECH heme synthesis enzyme inhibition; P22830; purified FECH, Ni-mesoporphyrin absorbance 550 nm; calls only at 10 µM (by protocol); 3.3% of 20,000 active; AID 1671448;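 active = enzyme reaction rate more than 3 SD below the solvent-only control wells on the same plate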;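 note: lower slope than DMSO wells means FECH inhibition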
Target sequence (P22830 whole entry, looked up): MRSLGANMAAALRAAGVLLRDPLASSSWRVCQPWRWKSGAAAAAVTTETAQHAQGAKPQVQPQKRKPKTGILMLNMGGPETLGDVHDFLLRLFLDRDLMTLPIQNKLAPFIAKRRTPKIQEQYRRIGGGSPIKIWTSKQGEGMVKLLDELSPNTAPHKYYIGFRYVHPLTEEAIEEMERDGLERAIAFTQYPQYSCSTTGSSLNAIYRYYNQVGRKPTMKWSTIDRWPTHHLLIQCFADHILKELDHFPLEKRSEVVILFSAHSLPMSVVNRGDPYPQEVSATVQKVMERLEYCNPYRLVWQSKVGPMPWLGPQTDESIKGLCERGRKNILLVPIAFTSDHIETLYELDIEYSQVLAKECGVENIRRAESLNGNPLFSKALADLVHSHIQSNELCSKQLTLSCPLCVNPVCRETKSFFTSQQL
Calls only. The sample as a whole holds a higher share of hits than the screen did.

Results for COc1ccccc1CNC(=O)c1[nH]cnc1C(=O)NCC1CC1 ?
FECH block: inactive

What do the screens show for `CCCNC(=O)C1CCN(c2ccc(-c3ccccc3)nn2)CC1`?
FECH block: inactive

Results for CN(CCc1ccccn1)C(=O)c1ccc(C#CC(C)(C)O)o1 ?
FECH block: inactive

How did O=C(CN1CCN(Cc2ccc(F)cc2Cl)S1(=O)=O)Nc1ccc(Br)cc1 do in these assays?
FECH block: inactive

What do the screens show for `CCOC(=O)c1ccc(NC(=O)CN2CCCN(Cc3cccc(F)c3)S2(=O)=O)cc1`?
FECH block: inactive

How did CC1CCCN(C(=O)c2[nH]cnc2C(=O)NCc2ccccc2)C1 (configuration not stated) do in these assays?
FECH block: inactive

Results for O=C(NCc1ccccn1)c1nc[nH]c1C(=O)NCc1cccnc1 ?
FECH block: active

What do the screens show for `CCn1c(=O)n(Cc2cccc(OC)c2)c(=O)c2cnc(-c3ccc(OC)cc3)nc21`?
FECH block: inactive

Results for COc1ccc(C)cc1NC(=O)Cn1ccnc1-c1nccn1C ?
FECH block: inactive

Results for CC(C)Cc1ccc(S(=O)(=O)NCc2nc3cccnc3n2C)cc1 ?
FECH block: inactive

How did O=C(Nc1nc2n(n1)C(c1ccc(Cl)cc1)C=C(c1ccccc1)N2)c1ccc(Cl)cc1 (configuration not stated) do in these assays?
FECH block: inactive

Results for CCc1c(C)nc2ncnn2c1Sc1ccccc1NC(=O)Cc1ccc(OC)cc1 ?
FECH block: active

What do the screens show for `O=C1c2cccnc2CN1C(CCn1cncn1)c1ccccc1` (configuration not stated)?
FECH block: inactive

What do the screens show for `CCOc1ccc(NC(=O)CN2CCCN(Cc3ccc(F)cc3)S2(=O)=O)cc1`?
FECH block: active

What do the screens show for `COc1cccc(Nc2nc(NCc3cccnc3)nc3c2cnn3-c2ccccc2)c1`?
FECH block: inactive

Results for Cc1ccc2[nH]c(CN(C)Cc3nc(-c4cccnc4)no3)nc2c1C ?
FECH block: active

How did CCc1cc(N2CCN(c3ccc(F)cc3)CC2)n2ncnc2n1 do in these assays?
FECH block: inactive

Results for CCc1ccccc1OCC(=O)Nc1ccccc1SCc1cc(=O)n2c(ncn2C(C)C)n1 ?
FECH block: inactive

What do the screens show for `O=S(=O)(Nc1nc2n(n1)C(c1ccc(F)cc1)C=C(c1ccccc1)N2)c1ccc(Cl)cc1` (configuration not stated)?
FECH block: inactive

Results for CCN(Cc1nc[nH]c1C)C1CCS(=O)(=O)C1 (configuration not stated) ?
FECH block: inactive

Results for Cc1cccc(NC(=O)CC(=O)NC[C@@H]2CCCO2)c1C ?
FECH block: inactive

What do the screens show for `CNC(=O)c1[nH]cnc1C(=O)NC1CCCCC1`?
FECH block: active

Results for CCN(CCO)c1nc(Nc2ccc(Cl)cc2)c2cnn(-c3ccccc3)c2n1 ?
FECH block: inactive

Results for O=C(CCC(=O)N1CCc2cc(S(=O)(=O)N3CCCCCC3)ccc21)N1CCOCC1 ?
FECH block: inactive

How did COc1cccc(C(=O)N(Cc2nc3nc(C)cc(C)n3n2)c2cccc(Cl)c2)c1 do in these assays?
FECH block: inactive

Results for CCCNC(=O)c1[nH]cnc1C(=O)NC1CCCC1 ?
FECH block: inactive

What do the screens show for `Cc1ccoc1C(=O)N1CC[C@@H](c2ccc3c(c2)OCO3)[C@H](O)C1`?
FECH block: inactive

What do the screens show for `CCc1c(C)nc2ncnn2c1Sc1ccccc1NC(=O)C1CC1`?
FECH block: active

What do the screens show for `Cc1ccccc1-c1nc2nc(CNc3cccc(C)c3C)cc(=O)n2[nH]1`?
FECH block: inactive

Results for COCc1cc(CN(C)c2cc(C(C)C)nc(C)n2)[nH]n1 ?
FECH block: inactive

Results for CCC(CO)N(Cc1ccsc1)Cc1ccc2c(c1)CCO2 (configuration not stated) ?
FECH block: inactive

Results for CSc1ccc(CNC(=O)COc2nc(C)nc3oc(C)c(C)c23)cc1 ?
FECH block: inactive

How did COc1ccc2c(c1)c(C(=O)NCCSc1nnnn1C)c(C)n2C do in these assays?
FECH block: inactive

How did CCc1[nH]c2c(CNS(=O)(=O)c3cccnc3)cc(C)cc2c1C do in these assays?
FECH block: inactive

What do the screens show for `O=C(NCCCN1CCN(c2ccc(F)cc2)CC1)C1CCCN1c1nnc(N2CCCC2=O)s1` (configuration not stated)?
FECH block: active

What do the screens show for `Cc1nc(C(C)C)cc(N(C)Cc2ncccc2C)n1`?
FECH block: active

Results for CCCc1c(C)nc2ncnn2c1Sc1ccc(NC(=O)Nc2cccc(OC)c2)cc1 ?
FECH block: active

How did CCc1cc(Sc2ccc(NC(=O)Nc3ccccc3F)cc2)n2ncnc2n1 do in these assays?
FECH block: inactive

Results for CN(CC1Cc2ccccc2O1)c1nc(C2CCCC2)nc2c1CNC2 (configuration not stated) ?
FECH block: inactive

What do the screens show for `CS(=O)(=O)N1CCN(c2cc(-c3cccc(F)c3)ncn2)CC1`?
FECH block: inactive

How did CC(C)Cn1c(CNS(=O)(=O)c2cccc(Cl)c2)nc2cccnc21 do in these assays?
FECH block: inactive

What do the screens show for `CC(C)Cc1cc(CNc2ncnc3sc4c(c23)CCNC4)no1`?
FECH block: inactive

How did O=C(NC1CCCCNC1=O)c1nc[nH]c1C(=O)NCc1ccccn1 (configuration not stated) do in these assays?
FECH block: inactive

How did CC(C)(C)CNC(=O)c1nc[nH]c1C(=O)N1CCC(O)(c2ccc(Cl)cc2)CC1 do in these assays?
FECH block: inactive

How did COc1ccc(Cl)cc1NS(=O)(=O)c1cc(N2C(=O)CCS2(=O)=O)ccc1OC do in these assays?
FECH block: inactive

What do the screens show for `O=S(=O)(NCc1ccccc1)N1CCC(C(O)Cc2ccccc2)CC1` (configuration not stated)?
FECH block: inactive

Results for O=C(Nc1nc2n(n1)C(c1ccc(F)cc1)C=C(c1ccccc1)N2)c1ccc(Cl)cc1 (configuration not stated) ?
FECH block: inactive

How did Clc1ccc(Nc2nc(NCCC3=CCCCC3)nc3c2cnn3-c2ccccc2)cc1 do in these assays?
FECH block: inactive

What do the screens show for `CC(CCc1ccccc1)NC(=O)CN1c2ccc(Br)cc2-c2ccccc2S1(=O)=O` (configuration not stated)?
FECH block: inactive

Results for O=C(O)c1cc(O)cc(-c2ccccc2CN2CCOCC2)c1 ?
FECH block: active

How did CCOC(=O)C1CCN(S(=O)(=O)c2cc(N3C(=O)CCS3(=O)=O)ccc2C)CC1 do in these assays?
FECH block: inactive

What do the screens show for `CCCc1c(C)nc2ncnn2c1Sc1ccc(NC(=O)Nc2ccc(OC)c(OC)c2)cc1`?
FECH block: inactive

Results for COc1ccccc1Cn1c(CNS(=O)(=O)c2ccc(F)cc2)nc2cccnc21 ?
FECH block: inactive

How did Cc1nc2nc(C)c(NC(=O)Nc3cc(Cl)ccc3C)c(=O)n2[nH]1 do in these assays?
FECH block: inactive
